# DT40 TDP1 no CPT – qHTS for Inhibitors of human tyrosyl-DNA phosphodiesterase 1 (TDP1): qHTS in cells in absence of CPT | DT40 Tdp1-/- hTDP1 cells, no CPT, ATP luminescence, 48 h | Potency, µM (series often up to 46.2 µM), for inactives: at the top dose activity change, negative = growth inhibition, most hits filed as inhibitors | 15% of 420,000 active; also: potency is read from the fitted curve at half-maximal effect; nearly all actives have a fitted effect of over 55% in size
#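 A cellular qHTS used chicken DT40 cells lacking endogenous Tdp1 but carrying stably transfected human TDP1. Compounds were applied without camptothecin, and cell growth kinetics were judged by ATP-dependent luminescence after ≥48 hr.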
# HT1080 IDH1KD tx – qHTS for induction of synthetic lethality in tumor cells producing 2HG: qHTS for the HT-1080-IDH1KD cell line; HT-1080 IDH1 knockdown viability, ATP luminescence, 48 h; Potency, µM (titrated, usually from 46.1 µM), without a hit: at the highest dose activity, negative = toxicity, actives largely listed as cytotoxic; 2% of 360,000 active;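 also: potency is read from the fitted curve at half-maximal effect; 0% = DMSO wells and -100% = cell-free medium wells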
#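 Luminescent ATP read-out (CellTiter-Glo, 10 min at room temperature) after 48 h compound exposure at 37 °C gave viability of IDH1-knockdown HT-1080 cells. Activity was normalised to DMSO and cell-free wells, then fitted as concentration-response curves.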
# IL-1B inflam inh – qHTS for Inhibitors of Inflammasome Signaling: IL-1-beta AlphaLISA Primary Screen | 4.7% of 360,000 active | AID 743279, 2014 | activity change, % at 57.5 µM | THP-1 LPS/ATP IL-1B secretion, AlphaLISA, 16 h; stronger effect = lower value; in the data active = activity change below about -50%; inconclusive = mostly about -30% to -49%
#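 THP-1 cells pretreated 1 hr with compounds (up to 57.5 uM final), then stimulated with LPS (250 ng/mL final) plus ATP (1.25 mM final); secreted IL-1B measured by AlphaLISA after 16 hr, decreased signal indicating inhibition.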
# ELG1 DNA repair – qHTS screen for small molecules that inhibit ELG1-dependent DNA repair in human embryonic kidney (HEK293T) cells expressing luciferase-tagged ELG1; HEK293T ELG1-luciferase reporter, luminescence, 16 h; DNA damage induced by 5-fluorouridine; 2.3% of 330,000 active; Potency, µM (doses to about 46.1 µM), for inactives: at the highest dose activity change, negative = inhibition, hits mostly inhibitors; AID 504467, 2011; also: potency is read from the fitted curve at half-maximal effect; nearly all actives have a fitted effect of over 55% in size
#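 DMSO vehicle served as the neutral condition. Each well held 2,000 cells given 5-fluorouridine plus compound; after 16 hr at 37 °C/5% CO2, ONE-Glo was added and luciferase measured 30 min later.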
# HT1080-NT tox – qHTS for induction of synthetic lethality in tumor cells producing 2HG: qHTS for the HT-1080-NT fibrosarcoma cell line | 1.6% of 360,000 active | HT-1080-NT fibrosarcoma viability, CellTiter-Glo ATP luminescence, 48 h | Potency, µM (highest dose often 46.1 µM), for inactives: at the highest dose activity, negative = less viability, actives largely listed as cytotoxic;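 also: NT is the 2HG producing partner of a matched IDH1 knockdown line; potency is read from the fitted curve at half-maximal effect; 0% = DMSO-treated cells and -100% = media-only wells without cells; nearly all actives have a fitted effect of over 55% in size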
#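 Viability by CellTiter-Glo luminescence after 48 h compound exposure at 37C of HT-1080-NT cells (750/well, RPMI, 5% FBS). % activity scaled between DMSO wells and medium-only wells, then curve-fitted and categorized by curve class.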
# TDP1 cell CPT – qHTS for Inhibitors of human tyrosyl-DNA phosphodiesterase 1 (TDP1): qHTS in cells in presence of CPT; chicken DT40 Tdp1-/-;hTDP1 cells + 20 nM CPT, ATP luminescence, 48 h; Potency, µM (series often up to 46.2 µM), for the others: top-dose activity change, negative = growth inhibition, most hits filed as inhibitors; 12% of 420,000 active; AID 686979, 2013; also: potency is read from the fitted curve at half-maximal effect; nearly all actives have a fitted effect of over 55% in size
#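 Cell growth measured by CellTiter-Glo luminescence after a minimum 48 h, 37 C compound exposure with 20 nM CPT in Tdp1-knockout DT40 cells stably expressing hTDP1, seeded 400/well; qHTS titration format.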
# * = called active by the depositor; u = inconclusive; x = not tested or not shown. Only some compounds are listed: those with a hit (about 19% of all), similar ones and a draw of the others. Unless noted, calls follow the shape of the dose curve; as a rule, active = well fitted curve in the direction sought with a large enough effect; inconclusive = small, poorly fitted or top-dose-only effect, or another doubt; inactive = no such curve, though single readings can be large; an effect the other way counts as inactive or inconclusive. Unless noted, % is scaled to controls: 0 for no effect and ±100 for the full control effect.
SMILES,DT40 TDP1 no CPT,HT1080 IDH1KD tx,IL-1B inflam inh,ELG1 DNA repair,HT1080-NT tox,TDP1 cell CPT
Cn1c(SCC#N)nc2ccccc2c1=O,-22%,0%,-28,u,-2%,19%
CCCCCN(C(=O)CCC(=O)OCCOc1ccc(OCC)cc1)c1c(N)n(CCCC)c(=O)[nH]c1=O,-24%,-6%,u,-16%,-16%,u
CCc1ccc(-c2nn(-c3ccc(OC)cc3)c3c2cnc2ccc(OC)cc23)cc1,6.5µM*,x,x,x,x,u
CCOc1ccc(CNC(=O)Cn2cc3c(n2)-c2c(oc(C(=O)N4CCOCC4)c2C)CC3)cc1,21µM*,x,x,x,x,u
Cc1ccccc1Cn1nnc2c(=O)[nH]c(C3CCCN(C(=O)c4ccc(C(C)(C)C)cc4)C3)nc21 (stereo unspecified),26µM*,x,x,x,x,u
COC(=O)C1N2C(=O)N(C)[C@H](C(=O)OC)[C@H]2SC1(C)C (stereo partly specified),-3%,x,x,x,x,-9%
Cc1ccccc1S(=O)(=O)N(C)C[C@@H]1OCc2cn(nn2)CCCC(=O)N([C@H](C)CO)C[C@H]1C,-6%,8%,9,x,0%,-5%
COC(=O)c1ccc(NC(=O)CSc2ccc(-c3sc(-c4ccccc4)nc3C)nn2)cc1,12µM*,x,x,x,x,u
CN1/C(=C\C(=O)c2ccco2)C(C)(C)c2ccccc21,3.7µM*,10µM*,u,u,u,2.6µM*
C=CCn1c(=O)c2ccc(C(=O)NCc3ccccc3)cc2n(Cc2ccc(C)cc2)c1=O,u,7%,-8,u,0%,u
CC(=O)N1CCN(c2csc3ccc(F)cc3c2=O)CC1,-8%,x,x,x,x,-15%
CC(=O)Nc1ccc(Nc2nc(C)nc3c2nnn3Cc2ccccc2Cl)cc1,16µM*,u,-19,-4%,u,-16%
C[C@@H]1CN([C@@H](C)CO)S(=O)(=O)c2ccc(Br)cc2O[C@H]1CN(C)Cc1ccc(-c2ccccc2)cc1,5.8µM*,21µM*,-28,x,u,21µM*
CCN(Cc1ccccc1)c1ccc(/C=N/NS(=O)(=O)c2ccc(C)c([N+](=O)[O-])c2)cc1,23µM*,-17%,0,2%,-11%,u
O=C(NCCCN1CCCCC1)c1ccc2c(c1)NC(=O)c1ccccc1S2,u,-8%,-17,0%,-20%,-25%
O=S(=O)(c1ccc(F)cc1)N1CCN(Cc2cc3c(cc2Br)OCCO3)CC1,u,-1%,-2,0%,-3%,u
COc1ccccc1C1CCN(Cc2ccc3ccccc3c2)CC1,u,23µM*,-61*,-22%,u,u
O=C(c1ccco1)N1CCC(c2nc3c(nnn3Cc3ccccc3Cl)c(=O)[nH]2)CC1,u,-23%,10,1%,-14%,u
COc1ccc(N(CC(=O)N2CCc3ccccc3C2)S(=O)(=O)c2ccccc2)cc1,18µM*,3%,u,6%,-4%,18µM*
COc1cc(C)ccc1OCCSc1nc2ccc(NC(=O)c3cccs3)cc2s1,16µM*,x,x,x,x,u
COc1ccc(NC(=O)Cn2nnc(-c3ccccc3NC(=O)c3cccs3)n2)cc1,u,u,-5,-28%,u,u
CCCSc1ccc([C@H]2N[C@@](Cc3ccccc3)(C(=O)OC)[C@H]3C(=O)N(CC)C(=O)[C@@H]23)cc1,18µM*,2%,-12,-13%,9%,18µM*
Cc1ccc(C(=O)N2CCN(c3nc4ccccc4n3C)CC2)cc1,0%,-1%,-20,u,0%,u
CC1CC(C)CN(CCOc2cccc(Cl)c2Cl)C1 (stereo unspecified),u,-7%,-68*,-10%,-4%,u
O=C(Nc1cc(S(=O)(=O)N2CCCC2)ccc1Cl)c1cc(F)c(F)c(F)c1F,-30%,-1%,-99*,u,0%,-21%
SMILES,DT40 TDP1 no CPT,HT1080 IDH1KD tx,IL-1B inflam inh,ELG1 DNA repair,HT1080-NT tox,TDP1 cell CPT
COc1ccc(NC(=O)CN2C(=O)COc3ccc(S(=O)(=O)Nc4ccccc4)cc32)cc1OC,-27%,x,x,x,x,-5%
CC(=O)c1cccc(NC(=S)NCc2ccccc2)c1,-15%,4%,3,-4%,9%,-3%
COc1cccc(C(=O)/C=C/Nc2ccc(S(=O)(=O)Nc3cccc(C(C)=O)c3)cc2)c1,16µM*,-16%,-28,u,-8%,18µM*
Cc1cc(C)c2c(=O)n(CC(=O)Nc3cccc(Cl)c3C)sc2n1,3.7µM*,u,3,u,u,5.2µM*
C[C@H](CO)N1C[C@H](C)[C@@H](CN(C)C(=O)Nc2ccc(C(F)(F)F)cc2)Oc2ccc(NC(=O)Cc3ccccc3)cc2C1=O,-12%,-2%,-22,-6%,-1%,u
COc1ccc(C)cc1NC(=O)c1oc2ccc(S(=O)(=O)N(C)C3CCCCC3)cc2c1C,0%,x,x,x,x,-3%
CCn1cc([N+](=O)[O-])c(C(=O)Nc2c(C)nn(Cc3c(F)c(F)c(F)c(F)c3F)c2C)n1,-30%,-1%,-11,2%,1%,u
CCOc1ccccc1-c1noc(CCCC(=O)Nc2cccc(C(F)(F)F)c2)n1,18µM*,x,x,x,x,18µM*
NC(=O)c1ccc[n+](Cc2ccccc2)c1,-2%,1%,5,13%,7%,-5%
C[C@@H]1CN([C@H](C)CO)C(=O)CCCn2nncc2CO[C@H]1CN(C)Cc1ccccc1C(F)(F)F,21µM*,5%,-9,x,6%,15µM*
CCn1c(=O)cc(OCC(=O)NCCCN2CCC(C)CC2)c2ccccc21,-7%,-17%,-8,u,-26%,-6%
CC(C)C(=O)Nc1ccc(NC(=O)c2cccc3c(Br)cccc23)cc1,u,22%,-8,12%,18%,16µM*
N#Cc1ccccc1Cn1c(=O)n(CCCCC(=O)NCc2ccc3c(c2)OCO3)c(=O)c2ccccc21,-12%,x,x,x,x,u
O=c1[nH][nH]c(-c2ccccc2)c1C=Nc1ccc(OC(F)(F)F)cc1,0%,-1%,-12,-12%,9%,-2%
COc1cc(OC)cc(C(=O)N[C@H](C(=O)Nc2nc(-c3ccc(OC)c(OC)c3)cs2)C(C)C)c1,13µM*,-1%,-29,21µM*,u,18µM*
COc1cc2c(cc1OC)/C(=C/C(=O)c1ccc(F)cc1)NCC2,u,-21%,-20,-23%,-3%,u
